The text below walks through data of article PMC4336329 (PLoS ONE, 2015).

Among all 310,000 compounds or so, about 14,000 (4.5%) showed an effect of 50% or more. Effects have a minus sign here. For the sample, strong results were picked, then their nearest neighbours and some compounds at random.
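Further: peak tail current of the secondary pulse compared with the same well before compound.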

In the experiment the target is human ether-à-go-go-related gene (hERG) potassium channel (human, UniProt Q12809). Description: primary screen, population patch clamp on CHO cells stably expressing hERG; higher = less effect of the substance.
Sequence of human ether-à-go-go-related gene (hERG) potassium channel (Q12809 whole entry, looked up): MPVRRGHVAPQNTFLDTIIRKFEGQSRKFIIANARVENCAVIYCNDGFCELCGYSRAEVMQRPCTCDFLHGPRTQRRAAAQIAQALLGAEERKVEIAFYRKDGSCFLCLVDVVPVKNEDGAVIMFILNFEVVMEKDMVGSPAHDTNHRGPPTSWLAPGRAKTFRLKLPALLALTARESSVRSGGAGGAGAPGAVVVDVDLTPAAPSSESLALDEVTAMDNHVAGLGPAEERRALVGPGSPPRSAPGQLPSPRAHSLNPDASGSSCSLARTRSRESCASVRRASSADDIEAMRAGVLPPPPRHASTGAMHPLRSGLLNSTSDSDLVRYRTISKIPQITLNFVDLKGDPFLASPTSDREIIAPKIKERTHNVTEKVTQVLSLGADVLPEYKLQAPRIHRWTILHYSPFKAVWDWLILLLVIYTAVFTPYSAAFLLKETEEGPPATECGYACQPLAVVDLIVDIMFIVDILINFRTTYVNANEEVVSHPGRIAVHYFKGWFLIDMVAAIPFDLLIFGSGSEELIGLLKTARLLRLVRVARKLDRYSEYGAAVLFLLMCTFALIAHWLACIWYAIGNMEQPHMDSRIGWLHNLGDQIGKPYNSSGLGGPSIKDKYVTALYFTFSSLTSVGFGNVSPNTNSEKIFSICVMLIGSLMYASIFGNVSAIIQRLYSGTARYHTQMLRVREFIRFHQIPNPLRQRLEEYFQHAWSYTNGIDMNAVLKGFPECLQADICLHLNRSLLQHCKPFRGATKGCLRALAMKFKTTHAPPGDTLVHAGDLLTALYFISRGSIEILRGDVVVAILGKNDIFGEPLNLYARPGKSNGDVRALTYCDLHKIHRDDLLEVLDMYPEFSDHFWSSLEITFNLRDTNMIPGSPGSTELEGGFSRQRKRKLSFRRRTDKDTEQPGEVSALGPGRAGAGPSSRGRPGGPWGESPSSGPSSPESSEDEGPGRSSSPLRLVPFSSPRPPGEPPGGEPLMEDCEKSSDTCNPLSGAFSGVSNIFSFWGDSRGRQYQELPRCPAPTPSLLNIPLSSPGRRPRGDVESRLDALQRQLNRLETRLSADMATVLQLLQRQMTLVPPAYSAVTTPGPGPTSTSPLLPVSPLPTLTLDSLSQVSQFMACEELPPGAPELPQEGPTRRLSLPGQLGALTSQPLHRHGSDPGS
`C=CCn1c(SCC(=O)N2CCc3ccccc3C2)nc2sc(C)cc2c1=O`: the “hERG current change (%, negative = inhibition) at 10uM” value is -7.46%.
For `CCN1CCN(CC(=O)c2ccc(C)cc2)CC1`, the “hERG current change (%, negative = inhibition) at 10uM” value stood at 8.76%.
Turning to `CCOc1ccc(N(CC(=O)Nc2ccccc2C(=O)NC(C)CC)S(C)(=O)=O)cc1` (stereo not drawn), the “hERG current change (%, negative = inhibition) at 10uM” value came to -13.3%.
`Cc1ccc(S(=O)(=O)N2CCN(C(=O)CSc3ccccn3)CC2)c(C)c1`: the “hERG current change (%, negative = inhibition) at 10uM” value was determined as -26.5%.
On to `COc1cc(N)c(Cl)cc1C(=O)OCC(=O)c1ccc2c(c1)NC(=O)CO2`, for which the “hERG current change (%, negative = inhibition) at 10uM” value is listed as 1.68%.
To `C=CCNC(=S)NNC(=O)CCC(O)CCCCC` (stereo not drawn) belongs 16.4%; to `CCCCCCC(=O)Nc1ccc(C(=O)N2CCCC2)cc1`, 0.864%; to `O=S(=O)(Cc1ccccc1)N1CCn2c(nc3ccccc32)C1`, 9.91%.
In the case of `CC(C)CCN(C(=O)C1CSC2(C)CCC(=O)N12)c1c(N)n(Cc2ccccc2)c(=O)[nH]c1=O` (stereo not drawn), the “hERG current change (%, negative = inhibition) at 10uM” value is 6.21%.
To `Cc1ccc(-n2c(=O)[nH]c3c(C(N)=O)nc(CC(C)C)nc32)cc1` belongs 4.8%; to `COc1cccc(CNC(=O)CCC2CCCN(C(=O)c3ccccc3N(C)C)C2)c1` (stereo not drawn), 0.174%; to `CCCC(c1nnnn1Cc1ccccc1)N1CCC(C(N)=O)CC1.Cl` (stereo not drawn), -3.44%.
As for `COc1ccc(-c2csc(N3CCN(c4cc5c(cc4Cl)nc(-c4ccncc4)n5CCOCCO)CC3)n2)cc1`, the “hERG current change (%, negative = inhibition) at 10uM” value is 12.6%.
To `CCc1ccccc1NC(=O)CC1SCCNC1=O` (stereo not drawn) belongs 26.3%; to `CCCn1c(SCC(=O)Nc2ccccc2OC)nnc1-c1ccco1`, -68.5%; to `CCCCCn1c(N2CCN(c3cccc(Cl)c3)CC2)nc2c1c(=O)[nH]c(=O)n2C`, -29.2%.
For `CN(C)c1ccc(C(=S)N2CCCCC2)cc1`, the “hERG current change (%, negative = inhibition) at 10uM” value is recorded as 8.24%.
As for `CSc1ccc(C(=O)C2CCCN(C(=O)c3ccc(C)nc3)C2)cc1` (stereo not drawn), the figure is -22.4%.
To `Cc1cccc2sc(NC(=O)C3CCN(C(=O)c4ccco4)CC3)nc12` belongs -71.6%.
Consider `Cc1nc(N2CCCCCC2)c2ccccc2n1.Cl`, for which the “hERG current change (%, negative = inhibition) at 10uM” value is reported as -51.5%.
To `COc1ccccc1C(=O)Nc1ccccc1N1CCN(S(C)(=O)=O)CC1` belongs -62%; to `COc1ccc(CCn2c(=N)c(S(=O)(=O)c3ccc(C)cc3)cc3c(=O)n4ccccc4nc32)cc1`, 15.1%.
To `N#Cc1c(-c2ccco2)cc(C2CC2)nc1SCC(=O)c1ccccc1` belongs 17.4%; to `O=C(CN1CCN(C/C=C/c2ccccc2)CC1)NCc1ccccc1`, -73.3%; to `Cc1cc(C)cc(NC(=O)CSc2nc3c(c(=O)n2C)SC(C)C3)c1` (stereo not drawn), 3.64%.
As for `CCOC(=O)C1CCN(C(=O)CSc2ccccc2)CC1`, the figure is -20.3%; as for `Cc1onc(-c2c(Cl)cccc2Cl)c1C(=O)O/N=C(\C#N)c1c(Cl)cccc1Cl`, 9.4%.
Take `CS(=O)(=O)N1CCN(Cc2ccc([N+](=O)[O-])cc2)CC1`: the “hERG current change (%, negative = inhibition) at 10uM” value was -23.6%.
To `CC(=O)Nc1ccc(S(=O)(=O)N2CCN(C(=O)C3COc4ccccc4O3)CC2)cc1` (stereo not drawn) belongs -7.33%; to `O=C(CSc1nnc(NC(=O)c2ccco2)s1)NC1CCCCC1`, 2.07%; to `COC(=O)c1ccc(OCC(O)CN2CCN(CC(O)COc3ccc(C(=O)OC)cc3)CC2)cc1` (stereo not drawn), -72.9%.
In the case of `NC(=O)CCCn1c(C(=O)c2ccc(Cl)cc2)c2ccc([N+](=O)[O-])cc2[n+]1[O-]`, the “hERG current change (%, negative = inhibition) at 10uM” value is given as -74.1%.
To `C[C@@H](NC(=O)c1nc[nH]c1C(=O)NCc1ccc(CNC(=O)OC(C)(C)C)cc1)c1ccccc1` belongs 6.47%; to `CCOc1ccc(OCCOCCN2CCCC2)cc1.O=C(O)C(=O)O`, 0.376%.
To `CCOC(=O)N1CCC(Nc2c(NCCCN(CC)Cc3ccccc3)c(=O)c2=O)CC1` belongs 6.06%; to `CCOC(=O)/C(C#N)=C/c1cn(CCC(=O)O)nc1-c1ccc(F)cc1`, 4.24%; to `O=C(NCc1ccccc1CN1CCCC1)C1CCN(S(=O)(=O)c2ccc(Cl)cc2)CC1`, -69.4%.
To `O=C(COC(=O)c1cccc2ccccc12)Nc1cccnc1Cl` belongs 0.703%; to `COc1cccc(N(C(=O)c2snc(C(N)=O)c2N)C(C(=O)NCC2CCCO2)c2ccc3ncccc3c2)c1` (stereo not drawn), -16.8%.
`CCCCCC(=O)Nc1ccc(N2CCN(C(=O)c3ccccc3)CC2)cc1`: the “hERG current change (%, negative = inhibition) at 10uM” value is listed as -62.8%.
To `COc1ccccc1CNC1CCCc2ccccc21.O=C(O)C(=O)O` (stereo not drawn) belongs -6.19%; to `Cc1ccc(S(=O)(=O)N2CCCC(C(=O)N(Cc3cccs3)C3CC3)C2)cc1` (stereo not drawn), -67.7%.
